# The supplement of paper PMC8728848
# This is one part of a sample in which the strongest signals are shown more often than they occur.
# B1: Lmo1413 (Listeria monocytogenes), Q8Y783 (protein)
# chain: MKHAKKSLFTFIIFMTILSITFNPFSAKAAPLMLNLPAPQVDQLYIGDDYITGKLQQEVPMHYPGNAAYVLFNNKQYNITDYTVENDVNFRLKLPKTLEAGDTLNYFTITGNVLDPVAYPGQESYKLAGPFSPIEKANIQVNYVDETNQTLATSDTLSGKLGETYTTSPKAIDGYQVKETPTNATGTYTTNTETIQINYVYEKTAVEGANVSVEYINEATNESIAPTETLSGKIGTTFQAEVKEIDGYELSQVPSNQSGTYTDQTQSVIFKYKKITTPDEVAKDVTVTYKDTKGNQLADPVILKGDIGSTFETEAKSFKGYKLTKTPSNHSSVFTSDSQEVEYVYSKDDAVITPPVTPVNPDKPIINPVKPVNPATSTVPNKNISKKNTTKTVNQTGKTSTALQLPKTGDSENNLPLIIGVSLLISGVYIFTTRRKRVK
# B2: EcCDA (Encephalitazoon cuniculi), Q8SU65 (protein)
# chain: MLLCLLYFTSSWCSGSDVPDVCTNSGMIAINFVDGPVRGVTDRILNTLDELGVKATFSFTVNQKAVGNVGQLYRRAVEEGHNVALRVDPSMDEGYQCLSQDALENNVDREIDTIDGLSGTEIRYAAVPICNGQVNSEMYNILTERGVLPVGYTFCPYDYDDPVGEFESMIEGSDPKHHSFIILMHDGQEADTSRLENMVKIGKDKGYRFVNMDECLQGYKGAPGDPELSLRGKGVESIGKGFLPFFLMMLVRLL
# What was measured:
# Assay in all cases: glycan array binding signal (z-score within array); higher = stronger binding
# Conditions in all cases: glycan notation: IUPAC condensed, linker removed
# Gal(a1-3)Gal = biological target: Gal(a1-3)Gal
# Procedure, shortened: (§1)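 The Consortium for Functional Glycomics database supplied 3228 glycan arrays, of which those lacking an available protein sequence were dropped. The binding signal, a within-array Z-score, was averaged across arrays of the same protein sequence and across linkers. Negative scores can be read as non-binding.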
# [1] = biological target: Gal(a1-3)Gal(b1-4)[Fuc(a1-3)]GlcNAc(b1-2)Man(a1-3)[Gal(a1-3)Gal(b1-4)[Fuc(a1-3)]GlcNAc(b1-2)Man(a1-6)]Man(b1-4)GlcNAc(b1-4)GlcNAc
# Procedure, shortened: as §1
# Gal(a1-3)GalNAc = biological target: Gal(a1-3)GalNAc
# Procedure, shortened: as §1
# [2] = biological target: Gal(b1-3)GalNAc(b1-3)Gal(a1-4)Gal(b1-4)Glc
# Procedure, shortened: as §1
# [3] = biological target: Gal(b1-3)GlcNAc(b1-2)Man(a1-3)[Gal(b1-3)GlcNAc(b1-2)Man(a1-6)]Man(b1-4)GlcNAc(b1-4)GlcNAc
# Procedure, shortened: as §1
# [4] = biological target: Gal(b1-3)GlcNAc(b1-3)Gal(b1-3)GlcNAc
# Procedure, shortened: as §1
# [5] = biological target: Gal(b1-3)GlcNAc(b1-3)Gal(b1-4)[Fuc(a1-3)]GlcNAc(b1-6)[Gal(b1-3)GlcNAc(b1-3)]Gal(b1-4)Glc
# Procedure, shortened: as §1
# [6] = biological target: Gal(b1-3)[Fuc(a1-4)]GlcNAc(b1-2)Man(a1-3)[Gal(b1-3)[Fuc(a1-4)]GlcNAc(b1-2)Man(a1-6)]Man(b1-4)GlcNAc(b1-4)GlcNAc
# Procedure, shortened: as §1
# [7] = biological target: Gal(b1-3)[Fuc(a1-4)]GlcNAc(b1-3)Gal(b1-3)[Fuc(a1-4)]GlcNAc
# Procedure, shortened: as §1
# [8] = biological target: Gal(b1-3)[Neu5Ac(b2-6)]GalNAc
# Procedure, shortened: as §1
# [9] = biological target: Gal(b1-4)GlcNAc(b1-2)Man(a1-3)Man(b1-4)GlcNAc(b1-4)GlcNAc
# Procedure, shortened: as §1
# [10] = biological target: Gal(b1-4)GlcNAc(b1-2)Man(a1-3)[Man(a1-6)]Man(b1-4)GlcNAc(b1-4)GlcNAc
# Procedure, shortened: as §1
# Gal4S(b1-4)GlcNAc = biological target: Gal4S(b1-4)GlcNAc
# Procedure, shortened: as §1
# Glc(a1-4)Glc = biological target: Glc(a1-4)Glc
# Procedure, shortened: as §1
# GlcA(b1-3)GlcNAc = biological target: GlcA(b1-3)GlcNAc
# Procedure, shortened: as §1
# GlcA(b1-6)Gal = biological target: GlcA(b1-6)Gal
# Procedure, shortened: as §1
# [11] = biological target: GlcNAc(a1-3)Gal(b1-4)GlcNAc
# Procedure, shortened: as §1
# [12] = biological target: GlcNAc(a1-4)Gal(b1-4)GlcNAc(b1-3)Gal(b1-4)Glc
# Procedure, shortened: as §1
# [13] = biological target: GlcNAc(a1-6)Gal(b1-4)GlcNAc
# Procedure, shortened: as §1
# [14] = biological target: GlcNAc(b1-2)Gal(b1-3)GalNAc
# Procedure, shortened: as §1
# [15] = biological target: GlcNAc(b1-4)GlcNAc(b1-4)GlcNAc
# Procedure, shortened: as §1
# Kdn(a2-6)Gal(b1-4)GlcNAc = biological target: Kdn(a2-6)Gal(b1-4)GlcNAc
# Procedure, shortened: as §1
# [16] = biological target: Man(a1-3)[Man(a1-6)]Man(b1-4)GlcNAc(b1-4)GlcNAc
# Procedure, shortened: as §1
# [17] = biological target: Neu5Ac(a2-3)Gal(b1-4)GlcNAc(b1-2)Man(a1-3)[Neu5Ac(a2-6)Gal(b1-4)GlcNAc(b1-2)Man(a1-6)]Man(b1-4)GlcNAc(b1-4)GlcNAc
# Procedure, shortened: as §1
# [18] = biological target: Neu5Ac(a2-3)Gal(b1-4)[Fuc(a1-3)]GlcNAc(b1-3)Gal(b1-4)[Fuc(a1-3)]GlcNAc(b1-3)Gal(b1-4)[Fuc(a1-3)]GlcNAc
# Procedure, shortened: as §1
# [19] = biological target: Neu5Ac(a2-6)Gal(b1-4)GlcNAc(b1-3)GalNAc
# Procedure, shortened: as §1
# [20] = biological target: Neu5Ac(a2-6)GlcNAc(b1-4)GlcNAc(b1-4)GlcNAc
# Procedure, shortened: as §1
# [21] = biological target: Neu5Ac9Ac(a2-6)Gal(b1-4)GlcNAc
# Procedure, shortened: as §1
# Neu5Gc(a2-3)Gal(b1-4)Glc = biological target: Neu5Gc(a2-3)Gal(b1-4)Glc
# Procedure, shortened: as §1
# [22] = biological target: Fuc(a1-2)[Gal(a1-3)]Gal(b1-4)Glc
# Procedure, shortened: as §1
# [23] = biological target: Fuc(a1-3)[Gal(b1-4)]GlcNAc
# Procedure, shortened: as §1
# Gal(a1-6)Glc = biological target: Gal(a1-6)Glc
# Procedure, shortened: as §1
# Gal(b1-3)Gal = biological target: Gal(b1-3)Gal
# Procedure, shortened: as §1
# [24] = biological target: Gal(b1-3)GalNAc(b1-3)Gal(b1-4)GlcNAc
# Procedure, shortened: as §1
# [25] = biological target: Gal(b1-3)GalNAc(b1-4)[Neu5Ac(a2-3)]Gal(b1-4)Glc
# Procedure, shortened: as §1
# [26] = biological target: Gal(b1-4)GlcNAc(b1-6)[Gal(b1-3)]GalNAc
# Procedure, shortened: as §1
# Gal3S(b1-3)GalNAc = biological target: Gal3S(b1-3)GalNAc
# Procedure, shortened: as §1
# Gal3S(b1-4)Glc = biological target: Gal3S(b1-4)Glc
# Procedure, shortened: as §1
# Gal3S(b1-4)Glc6S = biological target: Gal3S(b1-4)Glc6S
# Procedure, shortened: as §1
# [27] = biological target: GalNAc(b1-3)Gal(a1-4)Gal(b1-4)GlcNAc
# Procedure, shortened: as §1
# GalNAc(b1-4)GlcNAc = biological target: GalNAc(b1-4)GlcNAc
# Procedure, shortened: as §1
# [28] = biological target: Man(a1-2)Man(a1-3)[Man(a1-3)[Man(a1-6)]Man(a1-6)]Man(b1-4)GlcNAc(b1-4)GlcNAc
# Procedure, shortened: as §1
# [29] = biological target: Man(a1-3)[Man(a1-6)]Man(a1-6)[Man(a1-3)]Man(b1-4)GlcNAc(b1-4)GlcNAc
# Procedure, shortened: as §1
# [30] = biological target: Neu5Ac(a2-3)Gal(b1-3)GalNAc(b1-3)Gal(a1-4)Gal(b1-4)Glc
# Procedure, shortened: as §1
# [31] = biological target: Neu5Ac(a2-3)Gal(b1-3)[Neu5Ac(a2-6)]GalNAc
# Procedure, shortened: as §1
# Neu5Ac(a2-3)Gal(b1-4)Glc = biological target: Neu5Ac(a2-3)Gal(b1-4)Glc
# Procedure, shortened: as §1
# [32] = biological target: Neu5Ac(a2-3)Gal(b1-4)GlcNAc6S
# Procedure, shortened: as §1
# Neu5Ac(a2-3)GalNAc = biological target: Neu5Ac(a2-3)GalNAc
# Procedure, shortened: as §1
binder,measurement,setting,value
B1,glycan array binding signal (z-score),Gal(a1-3)Gal,-0.219
same,glycan array binding signal (z-score),[1],0.065
same,glycan array binding signal (z-score),Gal(a1-3)GalNAc,-0.056
same,glycan array binding signal (z-score),[2],-0.2
same,glycan array binding signal (z-score),[3],-0.218
same,glycan array binding signal (z-score),[4],-0.215
same,glycan array binding signal (z-score),[5],-0.158
same,glycan array binding signal (z-score),[6],1.29
same,glycan array binding signal (z-score),[7],-0.139
same,glycan array binding signal (z-score),[8],2.02
same,glycan array binding signal (z-score),[9],-0.199
same,glycan array binding signal (z-score),[10],-0.229
same,glycan array binding signal (z-score),Gal4S(b1-4)GlcNAc,-0.075
same,glycan array binding signal (z-score),Glc(a1-4)Glc,2.23
same,glycan array binding signal (z-score),GlcA(b1-3)GlcNAc,1.78
same,glycan array binding signal (z-score),GlcA(b1-6)Gal,0.693
same,glycan array binding signal (z-score),[11],1.66
same,glycan array binding signal (z-score),[12],-0.095
same,glycan array binding signal (z-score),[13],1.42
same,glycan array binding signal (z-score),[14],2.98
same,glycan array binding signal (z-score),[15],0.095
same,glycan array binding signal (z-score),Kdn(a2-6)Gal(b1-4)GlcNAc,-0.144
same,glycan array binding signal (z-score),[16],-0.231
same,glycan array binding signal (z-score),[17],-0.29
same,glycan array binding signal (z-score),[18],0.379
same,glycan array binding signal (z-score),[19],-0.219
same,glycan array binding signal (z-score),[20],-0.222
same,glycan array binding signal (z-score),[21],-0.263
same,glycan array binding signal (z-score),Neu5Gc(a2-3)Gal(b1-4)Glc,-0.252
B2,glycan array binding signal (z-score),[22],2.96
same,glycan array binding signal (z-score),[23],-0.055
same,glycan array binding signal (z-score),Gal(a1-6)Glc,3.02
same,glycan array binding signal (z-score),Gal(b1-3)Gal,-0.337
same,glycan array binding signal (z-score),[24],-0.363
same,glycan array binding signal (z-score),[25],-0.234
same,glycan array binding signal (z-score),[26],-0.1
same,glycan array binding signal (z-score),Gal3S(b1-3)GalNAc,0.115
same,glycan array binding signal (z-score),Gal3S(b1-4)Glc,0.022
same,glycan array binding signal (z-score),Gal3S(b1-4)Glc6S,5.58
same,glycan array binding signal (z-score),[27],1.6
same,glycan array binding signal (z-score),GalNAc(b1-4)GlcNAc,-0.289
same,glycan array binding signal (z-score),[28],-0.2
same,glycan array binding signal (z-score),[29],-0.34
same,glycan array binding signal (z-score),[30],-0.476
same,glycan array binding signal (z-score),[31],-0.318
same,glycan array binding signal (z-score),Neu5Ac(a2-3)Gal(b1-4)Glc,-0.322
same,glycan array binding signal (z-score),[32],-0.284
same,glycan array binding signal (z-score),Neu5Ac(a2-3)GalNAc,0.071
same,glycan array binding signal (z-score),[21],4.58
